Data from PubChem BioAssay AID624330 (Southern Research Specialized Biocontainment Screening …, 2012).
Out of some 340,000 compounds screened, about 2,100 (0.62%) were called active.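 How the source made its calls: active means first-screen hits whose inhibition reached a set limit at any dose in the follow-up dose series; inconclusive means inhibition above the set first-screen limit but never retested; inactive means the rest.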 Only a sample is shown. Potency and affinity values are given separately.

biological target: Rac GTPase-activating protein 1 (Homo sapiens) (UniProt Q9H0H5); assay: blockers of MgcRacGAP-driven Rac1 GTP hydrolysis – biochemical, ADP Hunter fluorescence, primary and confirmatory, confirmation (AID 624330); settings: MgcRacGAP-stimulated Rac1 GTP hydrolysis, at 30 µM, stronger effect = higher value, GST-tagged Rac1 F28L mutant substrate;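 further: fluorescence reports GDP produced by GAP-driven GTP hydrolysis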
Sequence (Q9H0H5 whole entry, looked up): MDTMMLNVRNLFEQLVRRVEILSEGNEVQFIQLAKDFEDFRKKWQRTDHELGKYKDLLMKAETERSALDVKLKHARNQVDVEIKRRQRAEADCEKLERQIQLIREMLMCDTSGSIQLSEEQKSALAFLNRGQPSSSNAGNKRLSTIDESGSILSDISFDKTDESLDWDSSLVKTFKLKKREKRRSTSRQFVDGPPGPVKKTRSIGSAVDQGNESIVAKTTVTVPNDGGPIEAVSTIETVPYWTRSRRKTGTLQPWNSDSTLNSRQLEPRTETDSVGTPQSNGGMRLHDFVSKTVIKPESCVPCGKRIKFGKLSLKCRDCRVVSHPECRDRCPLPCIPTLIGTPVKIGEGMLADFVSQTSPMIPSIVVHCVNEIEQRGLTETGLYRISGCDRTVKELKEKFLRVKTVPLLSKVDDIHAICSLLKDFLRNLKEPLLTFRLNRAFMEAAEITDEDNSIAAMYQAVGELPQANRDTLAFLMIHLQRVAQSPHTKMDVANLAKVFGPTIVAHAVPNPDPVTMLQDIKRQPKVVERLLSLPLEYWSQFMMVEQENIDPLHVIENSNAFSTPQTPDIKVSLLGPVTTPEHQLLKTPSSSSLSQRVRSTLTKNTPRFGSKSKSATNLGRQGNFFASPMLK

inhibition, inactive:
COc1ccc(CN2C(=O)C(CC(=O)NCCCN(C)C)CC(C(=O)N(C)C)=C2C)cc1 (configuration not stated) 12.7%
Cc1sc2ncnc(N(C)Cc3cccs3)c2c1C 10.9%
CN(CCc1ccccn1)c1ncnc2[nH]ncc12 6.58%
COc1ccc(CNC(=O)CCCn2nc([N+](=O)[O-])cc2C)cc1 9%
O=C1c2ccccc2C(=O)N1c1nc(-c2cccs2)cs1 13.9%
O=C1CCCCCN1Cc1ccccc1 3.56%
O=C1CCCCCCCN1Cc1ccccc1 1.03%
COc1ccc(NC(=O)Nc2ccon2)cc1OC 7.89%
Cc1ccc(S(=O)(=O)N2CCN(Cc3ccco3)CC2)c(C)c1 3.78%
COc1ccc(CN2CCN(Cc3ccco3)CC2)cc1 29.8%
FC(F)(F)c1ccc(CN2CCN(Cc3ccco3)CC2)cc1 15.3%
COc1ccc(CN2CCN(C(=O)c3ccco3)CC2)cc1OC 11.2%
CCc1ccc(S(=O)(=O)N2CCN(Cc3ccco3)CC2)cc1 6.82%
Cc1cccc(CN2CCSCC2)c1 23.8%
COc1cc(OC)c(OC)cc1CN1CCN(Cc2ccco2)CC1 20.1%
CCCc1ccc(S(=O)(=O)N2CCN(Cc3ccco3)CC2)cc1 8.89%
CCc1sc(C(=O)NCCCN2CCCC2=O)cc1Br -10%
Cc1ccc(C)c(S(=O)(=O)N2CCN(C(=O)CSc3ccccc3)CC2)c1 8.52%
CC(Sc1nnc(-c2ccncc2)n1C)C(=O)NCC1CCCO1 (configuration not stated) 1.73%
CN(C)CCOC(=O)CC12CC3CC(C1)CC(CC(=O)OCCN(C)C)(C3)C2 5.06%
COc1cccc(CNC(=O)c2ccc(S(=O)(=O)N3CCCCC3)cc2)c1 9.59%
Cc1ccc(S(=O)(=O)Nc2cc(=O)[nH]c(SCC(=O)Nc3ccccc3C(F)(F)F)n2)cc1 5.86%
CCOC(=O)CC(NC(=O)CCc1c(C)nc2nc(C)nn2c1C)c1ccc(OC(C)C)cc1 (configuration not stated) 8.74%
CCOc1ccc(C(=O)O)cc1OC 5.02%
CCCOc1ccc(N)cc1N 18.7%
CCOc1ccc(C(N)=O)cc1OC -0.9%
CCN(CC)Cc1cc(C(C)=O)ccc1OCC(C)C -0.12%
COc1ccc2[nH]c3c(c2c1)CCN1C(=O)C(CC(=O)NCCC2=CCCCC2)C[C@H](C(=O)N2CCCCC2)[C@@]31CCc1ccccc1 (some centres not stated) 3.14%
CCc1nc(N)c(C#N)c(-c2ccc(F)cc2)c1C 16%
O=C(Nc1ccc(C(F)(F)F)cc1)C1CC(=O)N(c2ccc3c(c2)OCCO3)C1 (configuration not stated) 11.2%
O=C(COC(=O)c1ccccc1O)Nc1ccc(OC(F)F)cc1 6.22%
[O-]/C(=C(\C(=S)Nc1cccc2ccccc12)[n+]1ccccc1)c1ccc(OC(F)F)cc1 8.46%
Cc1ccc(S(=O)(=O)C2CCCCC2=O)cc1 (configuration not stated) 12.8%
Nc1ccc(CCC(=O)N2CCCC2)cc1 3.67%
Cc1c(Cl)c([N+](=O)[O-])nn1Cc1ccc(C(=O)N/N=C\c2ccccn2)o1 3.44%
Cc1c(Cl)c([N+](=O)[O-])nn1Cc1ccc(C(=O)N/N=C\c2cccc(Br)c2)o1 6.83%
COc1cc(/C=N/NC(=O)c2cccc([N+](=O)[O-])c2)cc(OC)c1O 6.29%
O=C(CNC(=O)c1cccc(F)c1)N/N=C/c1cccc([N+](=O)[O-])c1 4.45%
COc1cc(/C=N/NS(=O)(=O)c2ccc(C)c([N+](=O)[O-])c2)cc([N+](=O)[O-])c1O 22.1%
CCN(CC)c1ccc(/C=N/NS(=O)(=O)c2cccc([N+](=O)[O-])c2)cc1 23.2%
Cc1ccc(S(=O)(=O)N/N=C/c2ccc(O)c(O)c2)cc1[N+](=O)[O-] 30.2%
O=[N+]([O-])c1cccc(/C=N/NS(=O)(=O)c2ccccc2)c1 3.56%
O=C(C1CCN(S(=O)(=O)N2CCCCC2)CC1)N1CCCCC1 6.28%
CC1=C(C(=O)N2CCCC(CCC(=O)NCc3ccc(F)c(F)c3)C2)OCCO1 (configuration not stated) 6.22%
COc1ccc(/C=N/NC(=O)c2cccc([N+](=O)[O-])c2)cc1O 8.06%
COc1ccc(/C=N/NC(=O)c2cccc([N+](=O)[O-])c2)cc1OC 7.73%
Cc1cccc(NC(=O)CSc2nnc(CNC(=O)c3cccs3)o2)c1C 8.9%
CC(C)NC(=O)CSCc1c(F)cccc1Cl 9.25%
Cc1ccc(-c2nc3ccccn3c2NCc2ccc3c(c2)OCO3)cc1 11.7%
Oc1ccc(-c2nc3ncccn3c2Nc2ccc3c(c2)OCCO3)cc1 11.9%
Cc1ccc(-c2nc3cnccn3c2Nc2ccc3c(c2)OCO3)cc1 24.2%
Oc1ccc(-c2nc3ccccn3c2NCc2ccc3c(c2)OCO3)cc1 24.6%
Cc1cccc(Nc2c(-c3ccc(N4CCOCC4)cc3)nc3ncccn23)c1 7.86%
Cc1ccn2c(NCc3ccc4c(c3)OCO4)c(-c3ccc(O)cc3)nc2c1 15.5%
S=C1NC[C@H](CC2CCCCC2)N1CC1CCCCC1 5.21%
COc1c(C)cc(C(=O)C2CCCN(Cc3cccc4nccnc34)C2)cc1C (configuration not stated) 5.94%
CCCNC(=O)Nc1nnc(C2CC2)s1 2.83%
Cc1ccc(C(=O)NCCc2ccccc2)cc1S(=O)(=O)N1CCOCC1 1.5%
CCN(CC)CCCNC(=O)c1cc2c(-c3ccc(Cl)cc3)nn(C)c2s1 15.3%
CCCN(CCC)CCNC(=O)c1cc2c(-c3ccc(Cl)cc3)nn(C)c2s1 31.8%
CCOc1ccc(-c2nnc(SCC(=O)O)n2Cc2ccccc2)cc1 8.65%
COc1ccc(C)cc1NC(=O)CNC(c1ccccc1)c1ccccc1 1.89%
COc1ccc(C)cc1NC(=O)C(NCC1CCCO1)c1ccccc1 (configuration not stated) 6.45%
CCOc1ccc(-c2csc(NC(=O)c3cccc(N4C(=O)CCC4=O)c3)n2)cc1 1.94%
COc1ccc(Cl)cc1NC(=O)NN1CCN(C)CC1 9.05%
COc1cccc(-c2c(C(=O)N/N=C(\C)c3ccco3)nnn2-c2nonc2N)c1 3.24%
Cc1ccc(-c2n[nH]c(=S)n2/N=C/c2cccs2)cc1 25.8%
C(=N\N=C\c1cccs1)/c1cccs1 3.75%
O=[N+]([O-])c1ccc(/C=N/n2c(-c3cccnc3)n[nH]c2=S)cc1 14.5%
Cc1ccc(/C=N/n2c(C)nnc2C)s1 5.21%
Cc1nnc(C)n1/N=C/c1cccs1 17.6%
Cc1nnc(C)n1/N=C/c1cccc([N+](=O)[O-])c1 0.71%
c1cncc(-c2nnc3n2N=C(c2cccs2)CS3)c1 7.37%
S=c1[nH]nc(-c2cccnc2)n1/N=C/c1ccc(Br)s1 8.12%
O=C(CCNC(=O)c1ccco1)NCc1ccc(C(=O)O)cc1 10.3%
O=C(NCc1cccnc1)c1ccc([N+](=O)[O-])cc1 6.96%
CC1(C)CC(=O)C2=C(C1)NC(SCC(N)=O)=C(C#N)C21CCCCC1 7.26%
CC(C)Oc1ccc(OCCn2c(S(=O)(=O)O)nc3c(N)ncnc32)cc1 2.7%
Cc1ccccc1OCCn1c(S(=O)(=O)O)nc2c(N)ncnc21 9.98%
Cc1ccccc1OCCn1cnc2c(N)ncnc21 -13%
CCOc1ccc(OCCn2c(S(=O)(=O)O)nc3c(N)ncnc32)cc1 12.6%
CN1CCN(C(=O)CSc2cc(=O)n(C)c3ccccc23)CC1 6.45%
CCOC(=O)N1CCC(NC(=O)C(CC(C)C)NC(=O)C2CCCCC2)CC1 (configuration not stated) 9.57%
Cc1ccc(S(=O)(=O)N2CCC(C(=O)NCCc3ccccn3)CC2)cc1 -0.14%
COc1ccc(/C=C2\SC(N)=NC2=O)cc1Cl 1.73%
COc1cc(/C=C2\SC(N)=NC2=O)cc(Br)c1O 29.2%
COc1ccc(Br)cc1/C=C/C(=O)NC(=S)Nc1ccc(Cl)c(C(=O)O)c1 6.62%
COc1ccc(Br)cc1C(=O)NC(=S)Nc1ccc(Cl)c(C(=O)O)c1 5.62%
COc1cc(/C=C2\SC(c3ccccc3)=NC2=O)cc(Cl)c1O 27.3%
COc1cc(/C=C2/SC(=S)N(Cc3ccccc3)C2=O)cc(Cl)c1O 10%
CC1CCCCN1C(=O)c1ccc(CS(=O)(=O)Cc2ccccc2)cc1 (configuration not stated) 8.5%
CCN1CCN(C(=O)c2[nH]c3ccc(OC)cc3c2C)CC1 6.11%
Cc1ccc(S(=O)(=O)NCCc2c[nH]c3ccccc23)cc1 4.49%
COc1ccc(CCNC(=O)CCn2c(=O)c3cccn3c3ccc(F)cc32)c(OC)c1OC 12.9%
O=C1NCC(COc2cccc3ccccc23)O1 (configuration not stated) -1.12%
Cn1c(O)c(N=NC(=O)CNC(=O)c2cccnc2)c2ccccc21 4.23%
CCN1C[C@@H]2[C@@H]3C(=O)N(Cc4ccccc4)C(=O)[C@@H]3[C@](C)(C1=O)N2C(=O)c1ccc(Br)cc1 7.24%
